What all share (assay): NCI-60 one-dose screen, 48 h (100 = growth as untreated, 0 = no growth, -100 = all killed)
Holding throughout (settings): 10 µM

The test system of assay [1] is NCI-H23 lung.
Assay [2] relates to NCI-H226 lung.
Assay [3] relates to NCI-H460 lung.
In assay [4] the test system is NCI-H522 lung.
Assay [5] deals with A549/ATCC NSCLC.
In assay [6] the test system is 786-0 renal.
Assay [7] relates to COLO 205 colon.
Assay [8] has as its system DU-145 prostate.
Assay [9] has as its system K-562 leukemia.
Assay [10] concerns MALME-3M melanoma.
Assay [11] relates to MDA-MB-231 breast.
The subject of assay [12] is RXF 393 renal.
The subject of assay [13] is SF-268 CNS.
Assay [14] relates to SF-295 CNS.
Assay [15] deals with SF-539 CNS.
Assay [16] concerns M14 melanoma.
For assay [17], the system named is HOP-92 NSCLC.
In assay [18] the test system is UACC-257 melanoma.

The panel holds about 83,000 compounds, 20% with a hit somewhere; the sample as a whole holds those more often.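 For each line, cells grew in 96-well plates with the test compound present at a single concentration for 48 hours.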 A number with no mark means an inactive call. Activity calls are given as the source filed them. How the source made its calls: active means growth percent below 10; inactive means the rest.

Turning to `CCOC(=O)c1sc2ncnc(Nc3ccc4c(cnn4C(=O)Nc4ccc(C)c(Cl)c4)c3)c2c1C`, the growth in assay [1] was 91.4%; in assay [2] it was 87.6%; in assay [3], 114%; in [4] it was 68.8%; in assay [5], 72.7%; in [6] it was 89.6%. The growth in assay [7] was 110%; in assay [8], 102%; in [9], 102%; in [10], 91.1%; in assay [11], 96.5%; in assay [12] it was 99.3%. Besides, the growth in assay [13] is 103%; in [14], 102%; in [15], 104%; in assay [16], 103%.
As to `Nc1ccc(-c2cccs2)cc1NC(=O)c1ccc(CCCC(=O)Nc2ccc(C3CC3N)cc2)cc1` (centres undefined), the growth in assay [1] was 86.3%; in assay [2], 108%; in assay [3], 38%; in assay [4], 53.6%; in assay [5], 72.1%; in [6], -48% (active). Also, the growth is 73.9% in assay [7]; 84.6% in assay [8]; -30.7% (active) in assay [9]; 75.1% in assay [10]; 47.1% in assay [11]; 77% in assay [12]. The growth is 104% in assay [13], 84% in assay [14], 77% in [15] and 70.8% in assay [16].
On to `COc1ccc(C(=O)CSc2nc(-c3cc(OC)ccc3OC)cc(-c3ccc(OC)cc3)c2C#N)cc1`, for which the growth in assay [1] was 91.6%; in assay [2], 88.4%; in assay [3], 127%; in assay [4], 81.6%; in [5] it was 78.6%; in [6], 94.4%. The growth in [7] was 98.8%; in assay [8], 108%; in [9] it was 102%; in assay [10], 110%; in assay [11], 102%; in assay [12] it was 107%. The growth in assay [13] is 90%; in assay [14] it was 100%; in assay [15] it was 86.5%; in assay [16] it was 93.9%.
Take `COc1ccc2nc3cc(Cl)ccc3c(Nc3cc(CN4CCCC4)c(O)c(CN4CCCC4)c3)c2n1`: the growth is -29.4% (active) in [1]; -32.1% (active) in [2]; 4.16% (active) in assay [3]; -16.4% (active) in assay [17]; 9.53% (active) in [5]; 0.406% (active) in [6]. Also, the growth was -48.5% (active) in [7]; 18.2% in assay [8]; -73.6% (active) in assay [10]; -21.6% (active) in assay [11]; -68.9% (active) in [12]; -25.1% (active) in assay [13]. The growth was -26.8% (active) in [14], -21.6% (active) in assay [15], -87.3% (active) in [18] and -82.5% (active) in [16].
For the molecule `CCCc1nc(C(C)(C)O)c(C(=O)O)n1Cc1ccc(-c2ccccc2-c2nn[nH]n2)cc1`, the growth in assay [1] is 103%; in assay [2], 103%; in assay [3], 105%; in assay [17], 91.7%; in assay [5], 99%; in [6] it was 104%. Moreover, the growth is 111% in assay [7]; 120% in [8]; 102% in assay [10]; 109% in assay [11]; 117% in assay [12]; 101% in [13]. The growth in assay [14] is 95.3%; in assay [15] it was 103%; in assay [18] it was 103%; in assay [16] it was 109%.
Regarding `O=C1c2c(c3c4ccccc4n(CCCCCCN4CCOCC4)c3c3[nH]c4ccccc4c23)C(=O)N1O`, the growth in assay [1] is 81.5%; in assay [2] it was 66.7%; in [3], 72.2%; in assay [4] it was 67.3%; in assay [5], 81.1%; in [6] it was 5.72% (active). For the same molecule, the growth in [7] is 36%; in [8], 109%; in [9] it was -32.9% (active); in [10], 117%; in assay [11], 48.5%; in assay [12], 90.3%. Further, the growth in assay [13] is 92.9%; in assay [14], 108%; in [15] it was 92.4%; in assay [16], 81.9%.
With `C[N+]1(CCCCC[N+]2(C)CCCC2)CCCC1`, the growth in assay [1] was 105%; in assay [2] it was 83.8%; in assay [3] it was 94.7%; in assay [17] it was 74.6%; in assay [5], 76.2%; in assay [6], 118%. In addition, the growth was 122% in assay [7]; 93.2% in assay [8]; 90% in [10]; 89.5% in assay [11]; 122% in assay [12]; 97.1% in [13]. For the same molecule, the growth in assay [14] is 123%; in assay [15] it was 93.7%; in [18], 102%; in assay [16], 98.5%.
As for `O=C(CCCCNC(=O)c1nc(-c2ccccc2)n(-c2ccccc2)n1)NO`, the growth in [1] was 87%; in assay [2], 83.9%; in [3] it was 78.1%; in assay [4], 27.7%; in assay [5], 84.2%; in assay [6], 92%. In addition, the growth in assay [7] was 84.9%; in assay [8], 98.6%; in assay [9], 81.7%; in assay [10] it was 23.5%; in assay [11], 86.2%; in [12] it was 84.2%. In addition, the growth was 90.1% in assay [13], 93.6% in [14], 65.1% in assay [15] and 66.8% in assay [16].
Consider `CCn1c2ccc(O)cc2c2c(C)c3c[n+](C)ccc3c(C)c21`, for which the growth in [1] was 19.2%; in assay [2], 26.1%; in assay [3] it was 7.28% (active); in assay [4], -0.0478% (active); in [5], 37.5%; in assay [6], 13.7%. In addition, the growth in [7] is 43.6%; in assay [8], 53.7%; in assay [9], 60%; in assay [10], -20.4% (active); in assay [11], 71.7%; in [12], 57.1%. Further, the growth in assay [13] is -10.1% (active); in assay [14] it was 13.6%; in assay [15] it was 12.1%; in assay [16] it was 51.8%.
